# NS1 inh = qHTS Assay for Inhibitors of Influenza NS1 Protein Function; Potency, µM (series often up to 46.1 µM), inactives show at the highest dose activity, positive = more growth; actives 0.4% (n = 270,000); calls by dose curve; note: actives are rising curves; nearly all actives have a fitted effect of over 50% in size
#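 Growth recovery, yeast-based: influenza A NS1 expressed in S. cerevisiae causes slow growth, and suppressors are detected by OD600. The parent strain without NS1 is used as positive control.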
# SARS PLP yeast = qHTS of Yeast-based Assay for SARS-CoV PLP; actives 0.19% (n = 330,000); S. cerevisiae expressing SARS-CoV PLpro, growth rescue; Potency, µM (highest dose often 32.9 µM), for inactives: top-dose activity, positive = growth rescue, actives largely listed as activators; AID 485353, 2010; calls by dose curve; note: 0% is about no effect; nearly all actives have a fitted effect of over 55% in size
# Pf growth 48h = Primary qHTS for delayed death inhibitors of the malarial parasite plastid, 48 hour incubation. P. falciparum luciferase growth in erythrocytes, 48 h. Potency, µM (titrated, usually from 28.7 µM), without a hit: at the top dose activity change, negative = inhibition, most hits filed as inhibitors. actives 5.9% (n = 310,000). AID 504832, 2011; note: % is set by controls: 0 for no effect and ±100 for the full control effect
#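 Growth was read as firefly luciferase luminescence after a 48 h, 37 C, 5% CO2 exposure of compounds to reporter-bearing P. falciparum cultures (0.1% parasitemia, 2% hematocrit final) in Albumax-supplemented RPMI 1640.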
# Pf growth 96h = Primary qHTS for delayed death inhibitors of the malarial parasite plastid, 96 hour incubation | P. falciparum luciferase reporter growth, 96 h | Potency, µM (top dose mostly 28.7 µM), without a hit: top-dose activity change, negative = inhibition, hits mostly inhibitors | actives 6.9% (n = 320,000) | AID 504834, 2011; note: % is set by controls: 0 for no effect and ±100 for the full control effect
#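 P. falciparum expressing integrated firefly luciferase, in erythrocytes at 2% hematocrit, 0.05% parasitemia, incubated with compounds 96 h at 37 C, 5% CO2. Growth inhibition read as loss of luminescence; two-generation exposure targets delayed-death apicoplast inhibitors.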
# Numbers without * were called inactive; ? = inconclusive; . = not tested or not shown; [ ] = remark or other dose. Most compounds without a hit are left out; they make up all but 10% or so of the library. Unless noted, calls come from the whole dose curve; as a rule, active = well fitted inhibition curve with a large enough effect; inconclusive = small, poorly fitted or top-dose-only effect, or another doubt; inactive = no such curve, though single readings can be large or run the other way. Potency is the fitted concentration of half-maximal effect.
SMILES,NS1 inh,SARS PLP yeast,Pf growth 48h,Pf growth 96h
COC(=O)N1[C@H](C)C=C[C@]1(Cc1ccccc1)C(=O)O,-1%,4%,34%,10%
COc1ccc(C2/C(=C(/O)c3ccc4c(c3)CC(C)O4)C(=O)C(=O)N2CCCN2CCOCC2)cc1 (stereo not drawn),-3%,3%,13%,32%
COc1ccccc1OCCOC(=O)Nc1ccccc1,7%,16%,31%,8.3µM*
O=C(NCCCN1CCCC1)C1CCN(C(=O)c2cc3sccc3n2Cc2ccc(F)cc2)CC1,4%,8%,.,10µM*
O=C(COC(=O)c1cc(-c2cccc(Br)c2)nc2ccccc12)NCC1CCCO1 (stereo not drawn),-13%,1%,11%,73%
Cc1cccc(N=Nc2ccc(O)c3ncccc23)c1,-72%,.,1.9µM*,?
CC1CCCN(S(=O)(=O)c2ccc(CN3C(=O)c4cccnc4C3=O)cc2)C1 (stereo not drawn),-1%,-6%,41%,?
Cc1cc(NC(=O)CCCN2C(=O)/C(=C\c3cccs3)SC2=S)no1,7%,10%,-3%,0%
Cc1cc2nc(C)n(CCCNC(=O)Nc3ccc(F)cc3)c2cc1C,-3%,5%,12µM*,.
CCOc1ccc(CN(C)C(C)C(=O)Nc2ccc([N+](=O)[O-])cc2Cl)cc1OC (stereo not drawn),-17%,24%,?,?
C[C@@H](C(=O)OCC(=O)c1ccccc1)N1C(=O)C2CCCCC2C1=O (stereo partly drawn),.,5%,.,.
CCC(=O)N1CCN(c2ccccc2NC(=O)c2ccc(-c3cccc([N+](=O)[O-])c3)o2)CC1,20%,-8%,8.3µM*,5%
N#CCCN/N=C(/Cc1nc2ccccc2[nH]1)c1cccc(Cl)c1,11%,6%,10µM*,.
COc1ccc2cc(C#N)c(SCC(=O)N3CCCC3)nc2c1,?,-3%,-24%,138%
COc1cccc(/C(C)=N/NC(=O)c2cc(-c3cccnc3)nc3ccccc23)c1,-4%,18%,?,?
O=C(CCCl)N1CCN(c2nc(-c3ccccc3)cs2)CC1,23%,-1%,22%,?
CC(=O)c1cccc(NC(=O)CCc2nnc3ccc(N4CCOCC4)nn23)c1,9%,22%,-11%,10µM*
O=C(NCCc1ccccc1C(F)(F)F)C1CCC(=O)N(CCCN2CCCC2=O)C1 (stereo not drawn),3%,1%,-18%,9.3µM*
Cc1cc(C)c(NC(=O)C2CC3CCC2C3)c(C)c1 (stereo not drawn),10%,-1%,10µM*,25%
CCc1cc(C(=O)NNC(=O)CCN2CCN(c3ccccc3)CC2)sc1C,5%,26%,5%,29%
CN(C)c1ccc(S(=O)(=O)NCC(=O)NCCC2=CCCCC2)cc1[N+](=O)[O-],.,1%,12µM*,?
COc1ccc(N(CC(=O)N2CCOCC2)S(C)(=O)=O)cc1OC,5%,-3%,-5%,13µM*
CNC[C@H]1Oc2ccc(NC(=O)Cc3cn(C)c4ccccc34)cc2CC(=O)N([C@@H](C)CO)C[C@H]1C,.,1%,.,.
CN(C(=O)c1ccccc1C(=O)OCC(=O)c1ccc(F)cc1)c1ccccc1,.,9%,8.3µM*,?
C/C(=N\Nc1cc(N2CCOCC2)ncn1)c1cccc([N+](=O)[O-])c1,1%,0%,-10%,29%
COc1ccc(C(=O)c2c3ccc(OC)cc3[n+]([O-])n2Cc2ccc(C(N)=O)cc2)cc1,.,-1%,?,?
